An excerpt weighted towards active compounds, which were near 1.5% of everything screened.
APEX1 inh = APE1 (human) endonuclease inhibition; P27695; recombinant APE1, TAMRA/BHQ-2 abasic DNA cleavage fluorescence; Potency, µM (series often up to 65.8 µM), for inactives: top-dose activity change, negative = inhibition, usual class: inhibitors; 0.35% of 350,000 active;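 note: potency is the fitted concentration of half-maximal effect; plate controls were vehicle for no effect and reference inhibitor for full effect; nearly all actives have a fitted effect of over 55% in size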
Target sequence (P27695 whole entry, looked up): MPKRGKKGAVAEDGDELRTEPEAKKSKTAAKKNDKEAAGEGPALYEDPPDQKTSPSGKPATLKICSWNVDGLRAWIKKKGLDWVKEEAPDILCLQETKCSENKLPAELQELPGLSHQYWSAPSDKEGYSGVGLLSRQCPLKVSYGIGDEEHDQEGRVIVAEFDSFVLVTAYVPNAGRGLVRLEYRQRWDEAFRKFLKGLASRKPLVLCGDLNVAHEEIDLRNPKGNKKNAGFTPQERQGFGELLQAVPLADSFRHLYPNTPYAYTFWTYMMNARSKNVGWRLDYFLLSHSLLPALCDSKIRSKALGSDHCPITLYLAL
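0.75 nM APE1 + cpd, 15 min RT; start w/ 50 nM TAMRA/BHQ-2 THF-abasic dsDNA; kinetic fluor 525/598 nm ×3 reads @60 s; Δ(read3−read1); normalized to DMSO and NSC13755 control wells.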
FEN1 inhibitor = inhibitors of human flap endonuclease 1. P39748. Recombinant FEN1 flap cleavage, fluorescence, 15 min. 0.35% of 390,000 active. Potency, µM (top dose mostly 114 µM), without a hit: at the top dose activity change, negative = inhibition, usual class: inhibitors; note: potency is the fitted concentration of half-maximal effect; nearly all actives have a fitted effect of over 65% in size
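Quantitative HTS format: each compound was titrated, incubated with 10 nM nuclease for 15 min at room temperature, then challenged with flap substrate at 50 nM final. Signal change over 15 min gave concentration–effect curves.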
PI5P4K alpha inh = inhibitors of human PI5P4K alpha | P48426 | PI5P4Kalpha enzyme, ADP-Glo luminescence, 60 min; active compounds read low | max response, % | 1.2% of 330,000 active | AID 652105; active = max response of -50% or lower; inconclusive = between -30% and -50%; inactive = -30% or higher; note: value at the top dose of about 77 µM
Target sequence (P48426 whole entry, looked up): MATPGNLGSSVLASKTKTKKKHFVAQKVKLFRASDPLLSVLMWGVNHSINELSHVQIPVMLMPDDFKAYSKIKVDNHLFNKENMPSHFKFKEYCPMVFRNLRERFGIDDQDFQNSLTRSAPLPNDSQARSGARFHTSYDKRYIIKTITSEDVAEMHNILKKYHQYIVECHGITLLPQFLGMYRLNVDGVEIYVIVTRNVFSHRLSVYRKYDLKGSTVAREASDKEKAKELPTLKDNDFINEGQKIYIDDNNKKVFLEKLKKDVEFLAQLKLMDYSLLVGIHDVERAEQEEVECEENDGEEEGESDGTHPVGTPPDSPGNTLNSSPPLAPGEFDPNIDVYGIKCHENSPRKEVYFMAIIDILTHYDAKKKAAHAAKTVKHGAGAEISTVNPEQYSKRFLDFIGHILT
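PI5P4Kalpha ADP-Glo assay; 5 microM ATP final; 60 min RT reaction; HEPES pH 7.4/EGTA/CHAPS, 5% DMSO; controls lacking substrate or enzyme; luminescent end-point.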
BLM inh = Bloom syndrome helicase (human) inhibition | P54132 | recombinant BLM DNA unwinding, fluorescence dequenching | Potency, µM (doses to about 56.1 µM), without a hit: at the highest dose activity change, negative = inhibition, usual class: inhibitors | 0.2% of 350,000 active | AID 2528;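 note: potency is the fitted concentration of half-maximal effect; plate controls were vehicle for no effect and no enzyme for full effect; nearly all actives have a fitted effect of over 35% in size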
WRN inhibitor = inhibitors of human WRN helicase; WRN helicase unwinding, fluorescent forked duplex, kinetic; 0.46% of 360,000 active; Q14191; AID 651768; Potency, µM (highest dose often 114 µM), for the others: at the highest dose activity change, negative = inhibition, usual class: inhibitors; note: potency is the fitted concentration of half-maximal effect; nearly all actives have a fitted effect of over 55% in size
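Enzyme (20 nM final) and test compound sit together 15 min at room temperature before substrate addition. Substrate is a single-forked duplex oligonucleotide (100 nM) labelled with fluorophore and quencher, with 2 mM ATP; helicase unwinding raises red fluorescence, read kinetically.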
RECQ1 inh-1 = RECQ1 (human) helicase inhibition | P46063 | RECQ1 DNA unwinding, red fluorescence kinetic read | Potency, µM (doses to about 57.3 µM), for the others: at the highest dose activity, negative = inhibition, actives largely listed as inhibitors | 0.54% of 240,000 active | AID 2549;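 note: potency is the fitted concentration of half-maximal effect; plate controls were vehicle for no effect and no enzyme for full effect; nearly all actives have a fitted effect of over 30% in size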
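RECQ1T1 50 nM; forked duplex (20 bp + 30-nt ss tails) 200 nM, ATP 2 mM final; pH 8.0, 2 mM MgCl2, 2.5 ug/ml poly(dI-dC); 15 min compound preincubation; discontinuous kinetic read over 2 h at RT.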
RECQ1 conf = confirmation of human RECQ1 helicase inhibitors; Potency, µM (doses to about 229 µM), without a hit: at the highest dose activity change, negative = inhibition, usual class: inhibitors; shares compounds with RECQ1 inh-1; 28% of 610 active; RECQ1 helicase DNA unwinding, fluorescence; note: potency is the fitted concentration of half-maximal effect; nearly all actives have a fitted effect of over 45% in size
ADP FP counter = counter-screen for RECQ1 inhibitors: ADP displacement | shares compounds with RECQ1 inh-1 | ADP fluorescence polarization displacement counterscreen | Potency, µM (titrated, usually from 228 µM), inactives show top-dose activity change, negative = inhibition, most hits filed as inhibitors | 27% of 530 active; note: potency is the fitted concentration of half-maximal effect; nearly all actives have a fitted effect of over 45% in size
RECQ1 inh-2 = RECQ1 helicase inhibition confirmed, round 2 | shares compounds with RECQ1 inh-1 | recombinant RECQ1 DNA unwinding, red fluorescence | Potency, µM (highest dose often 119 µM), for inactives: at the highest dose activity, negative = inhibition, actives largely listed as inhibitors | 15% of 1,100 active | AID 504841; note: potency is the fitted concentration of half-maximal effect; nearly all actives have a fitted effect of over 50% in size
An asterisk follows results filed as active; i = inactive; u = inconclusive; x = no result shown; ! = a repeat was not active; [ ] = remark or other dose. Unless noted, calls come from the whole dose curve; as a rule, active = well fitted curve in the direction sought with a large enough effect; inconclusive = small, poorly fitted or top-dose-only effect, or another doubt; inactive = no such curve, though single readings can be large; an effect the other way counts as inactive or inconclusive. Unless noted, % is set by controls: 0 for no effect and ±100 for the full control effect.

SMILES	APEX1 inh	FEN1 inhibitor	PI5P4K alpha inh	BLM inh	WRN inhibitor	RECQ1 inh-1	RECQ1 inh-2	others
Cc1cccc(C)c1-n1cccc1/C=C1\SC(=S)N(c2cccc(C(=O)O)c2)C1=O	-13%	u	u	-2%	u	-2%	x
CCC(C(=O)Nc1ccccc1OC)n1c(C(=O)OC)cc2ccsc21 (configuration not stated)	-5%	-14%	x	-11%	-20%[57.1 µM]	1.4µM*	-49%	RECQ1 conf=u;ADP FP counter=35%[91.9 µM]
CCOc1ccc(CNC(=O)CCn2c(=O)c3cccn3c3ccc(F)cc32)cc1	x	-4%	x	1%	x	x	x
COc1cccc(C(=O)N(Cc2cc3cc(C)ccc3[nH]c2=O)C(C)C)c1	0%	3%	1	2%	0%	u	-10%
COc1ccc(NC(=O)c2cc(-c3ccc(C)o3)nc3ccccc23)c(OC)c1	x	-19%	-27	x	-4%	x	x
O=C1/C(=C/c2ccco2)Oc2c1ccc(O)c2CN1CCCCC1	u	-3%	-26	-4%	u	u	-17%
Cc1nc2c(C(=O)NCc3ccccc3Cl)cnn2c(C)c1Cc1c(F)cccc1Cl	x	14%	x	-2%	x	x	x
Cc1cc(/C=C\c2nc(O)c([N+](=O)[O-])c(=O)[nH]2)c(C)n1-c1ccccc1	u	u	-63*	-16%	u	25µM*	u
CN(Cc1ccco1)S(=O)(=O)c1ccc2c(c1)CCN2C(=O)CCC(=O)O	5%	-4%	1	1%	9%	-6%	x	RECQ1 conf=3%;ADP FP counter=0%
CN(C)c1ccc(C=O)c(O)c1	x	-12%	x	x	x	x	x
COc1cccc(NC(=O)CC2S/C(=N\S(=O)(=O)c3ccccc3)N(c3ccccc3)C2=O)c1 (configuration not stated)	11%	-1%	-3	-5%	-15%	40µM*	-9%
O=C(N/N=C/c1ccc[nH]1)c1ccccc1O	18%	4%	-12	-4%	-1%	3.5µM*	x	RECQ1 conf=8%[114 µM];ADP FP counter=14%[91.9 µM]
CCc1ccc(-n2nc(CO)c(C(=O)NCCCCc3ccccc3)n2)cc1	x	-14%	x	-9%	x	x	x
CC1(OC(=O)c2cnc3ccccc3n2)C(=O)C=C2C=C(C3CC3)OC=C2C1=O (configuration not stated)	-4%	x	x	-1%	x	13µM*	-27%
O=C(O)CCCC(=O)N1CCc2cc(S(=O)(=O)N3CCc4ccccc43)ccc21	-1%	-2%	7	1%	-4%	-2%	x	RECQ1 conf=12%;ADP FP counter=8%
CC(C)c1ccc(S(=O)(=O)N2CCC(n3c(C(F)(F)F)nc4cccnc43)CC2)cc1	x	-4%	x	-4%	x	x	x
CC(C)NS(=O)(=O)c1cc(C(F)(F)F)ccc1/C=C/C(=O)O	x	6%	x	x	x	x	x
CCn1cc(C(=O)NCCc2ccc(Cl)cc2)c(=O)c2cc(S(=O)(=O)N3CCc4ccccc4C3)ccc21	x	18%	x	-8%	x	x	x
CCOc1ccccc1Nc1nnc(SCC(=O)NC(Cc2c[nH]c3ccccc23)C(=O)O)s1 (configuration not stated)	-1%	3%	-10	-11%	-32%	0%	x	RECQ1 conf=-3%;ADP FP counter=u
CC1=NN(C(N)=S)C(=O)C1N=Nc1c(C)cc(C)cc1C (configuration not stated)	3%	11%	-5	-5%	-5%	-1%	x
Cc1ccc(S(=O)(=O)/N=C2/NC(=O)/C(=C/c3ccc(Br)o3)S2)cc1	u	-16%	-27	-6%	u	u	u
O=C(CCc1nc2cccnc2n1Cc1ccccc1)NCc1cccc(Cl)c1	x	-16%	x	-3%	x	x	x
Cc1ccc2nc(N3C(=O)C(O)=C(C(=O)c4ccc(C)o4)C3c3ccco3)sc2c1 (configuration not stated)	-4%	-17%	u	x	-5%	x	x
COc1ccc(C(CC(=O)N2CCCC2)c2c(OC)cc(OC)c3c(-c4ccccc4)cc(=O)oc23)cc1 (configuration not stated)	10µM*	-20%	u	u	-11%[11.6 µM]	13µM*	20µM*
COc1ncnc2c1NC1=C(S2)C(=NCCC(=O)O)CC(C)(C)C1	u	-1%	-5	u	u	u	79µM*
SMILES	APEX1 inh	FEN1 inhibitor	PI5P4K alpha inh	BLM inh	WRN inhibitor	RECQ1 inh-1	RECQ1 inh-2	others
CCCC1=NN2C(=N)/C(=C\c3ccc(SCc4ccco4)o3)C(=O)N=C2S1	4µM*	u	-56*	u	40µM*	10µM*	35µM*
CCC(=O)CC	u	x	x	-6%	x	-5%	x
COC(=O)CCC(=O)OC1(C)C(=O)C2=COC(c3ccc(OC)cc3)=CC2=C(Br)C1=O (configuration not stated)	u	35µM*	-79*	0%	u	u	56µM*
COc1ccc2c(c1)Cc1sc(NC(=O)c3cccs3)nc1-2	-13%	5%	u	-20%	0%	u	17%
CC(O)(c1ccccc1)c1nc(-c2ccccc2)cs1 (configuration not stated)	x	x	-7	x	-5%	x	x
O=C(NC1CC1)C1CCN(S(=O)(=O)c2cc(Cl)ccc2Cl)CC1	6%	16%	4	-3%	-6%	-8%	x
O=C1NC(=S)S/C1=C\c1ccc(SCc2ccco2)o1	1.8µM*	u	-99*	u	8.9µM*	5µM*	x	RECQ1 conf=40µM*
Cc1ccc(NC(=S)NC(=O)c2sc3ccccc3c2Cl)c(C(=O)O)c1	-3%	x	x	-14%	x	7%	x	RECQ1 conf=89µM*;ADP FP counter=u
COc1cccc(C(=O)c2sc(Nc3ccc(C)cc3C)c(S(=O)(=O)c3ccccc3)c2N)c1	x	-4%	x	-7%	x	x	x
Cc1sc2c(c1C)c(=O)n(-c1cccc(C(F)(F)F)c1)c(=O)n2Cc1ccc(F)cc1	x	19%	x	-6%	x	x	x
Cc1ccc(-c2ccc(CN3C(C)C(=O)N(Cc4cn(Cc5ccco5)nn4)CCS3(=O)=O)cc2)cc1 (configuration not stated)	x	x	-1	x	-9%	x	x
CC(=O)c1ccc(S(=O)(=O)Nc2ccc(-c3ccc4nnc(C)n4n3)cc2)cc1	u	1%	u	-18%	-10%[11.6 µM]	u	u
Cc1cc2cc(CNS(=O)(=O)c3ccccc3)ccc2n1C	6%	2%	-23	-12%	u	u	u

Compound activity (PubChem)
